Measured potencies and affinities stand elsewhere. Active and inactive are the calls of the source. How the calls were made is not given here.
How the values were obtained:
[1] = A549 cell cytotoxicity, dose response, cytotoxicity control, plate reader, cherry-pick, antagonist series (AID 743412)
[2] = toxicity toward HepG2 liver cells – cell-based, plate reader, cherry-pick, antagonist series, cytotoxicity control, dose response (AID 743416)
[3] = target: Melanocortin receptor 4 (Homo sapiens) (UniProt P32245); experiment: blockade of melanocortin 4 receptor signaling – cell-based, plate reader, cherry pick, counter-screen for LGR2 antagonist project, dose response (AID 743444)

Row | Compound | outcome [1] | outcome [2] | outcome [3]
1 | OC1CCC(Nc2ccn3nc(-c4cccc(OCc5ccccc5)c4)cc3n2)CC1 (configuration not stated) | inactive | inactive | –
2 | CCOC(=O)c1cn2nc(N3CCCCC3)ccc2n1 | inactive | inactive | –
3 | CC(C)Nc1ncnc2c1cnn2-c1ccc(Cl)cc1 | inactive | inactive | –
4 | COc1ccc(-c2cc(C(=O)N3CCOCC3)no2)cc1 | inactive | inactive | –
5 | COc1cc(SC)ccc1C(=O)Nc1ccc(Cl)cn1 | inactive | inactive | –
6 | COc1ccc(-n2sc3ccc(F)cc3c2=O)cc1 | inactive | inactive | –
7 | O=C(CN1C(=O)c2ccccc2S1(=O)=O)c1ccc(F)c(F)c1 | inactive | inactive | –
8 | FC(F)(F)c1cccc(CC2CN(Cc3ccccc3)Cc3ccccc3N2c2cc(Cl)cc(Cl)c2)c1 (configuration not stated) | inactive | inactive | –
9 | COc1ccc(-c2cc(C)nc3c(-c4ccccc4)cnn23)cc1 | inactive | inactive | –
10 | O=C(O)c1c2c(nc3ccccc13)/C(=C/c1ccc(O)cc1)CC2 | inactive | inactive | –
11 | Cc1cnc(NC(=O)c2ccc(OCC3CCCO3)cc2)s1 (configuration not stated) | inactive | inactive | –
12 | COc1ccc(S(=O)(=O)N2CCCCN3[C@H](CO)[C@H](c4ccc(-c5cccnc5)cc4)[C@@H]3C2)cc1 | inactive | inactive | –
13 | COc1ccc(-c2cc(C(=O)N3CCCC3)no2)cc1 | inactive | inactive | –
14 | Cc1cc(C(=O)Nc2ccc(N3CCCCC3)cc2)no1 | inactive | inactive | –
15 | Cc1cc(C(=O)COC(=O)C2CC2)c(C)n1-c1ccc(F)cc1 | inactive | inactive | –
16 | O=C(CN1CCOc2ccccc21)NCc1ccc(F)cc1 | inactive | inactive | –
17 | COc1ccc(/C=C/C(=O)Nc2ccccc2C(=O)O)cc1OC | inactive | inactive | –
18 | O=C(CN1C(=O)c2ccccc2S1(=O)=O)c1ccc2c(c1)OCCCO2 | inactive | inactive | –
19 | Cc1ccc(NC(=O)c2cnn(-c3ccccc3)c2C)cc1C | inactive | inactive | –
20 | C[C@H](CO)N1C[C@H](C)[C@H](CN(C)C(=O)Nc2cccc3ccccc23)OCCCC[C@H](C)Oc2ccc(NC(=O)NC3CCCCC3)cc2C1=O | inactive | inactive | –
21 | Cc1ccc(C(=O)C2C(=O)C3CCC2C3)cc1 (configuration not stated) | inactive | inactive | –
22 | Cc1ccc2nc(-c3ccc(NC(=O)C(C)Sc4nncs4)cc3)sc2c1 (configuration not stated) | inactive | inactive | –

Row | Compound | outcome [1] | outcome [2] | outcome [3]
23 | Cc1c(NC(=O)c2cccc(NC(=O)COc3ccccc3C#N)c2)c(=O)n(-c2ccccc2)n1C | inactive | inactive | –
24 | Cc1ccc(-c2cc(C(=O)N3CCOCC3)no2)cc1 | inactive | inactive | –
25 | O=C(Nc1ccc(N2CCN(C(=O)c3ccc(Cl)cc3)CC2)cc1)c1cc2ccccc2o1 | inactive | inactive | –
26 | Cc1ccc2nc(-c3ccc(NC(=O)COC(=O)c4ccco4)cc3)sc2c1 | inactive | inactive | –
27 | O=C(O)c1ccc(N/N=C/c2ccc(OC(=O)c3cccc(Cl)c3)cc2)cc1 | inactive | inactive | –
28 | Clc1ccc(OCc2nc(-c3ccccn3)no2)c(Br)c1 | inactive | inactive | –
29 | Cc1c(C)c2ccc(OCC(=O)Nc3nccs3)cc2oc1=O | inactive | inactive | –
30 | CN(C)c1ccc(C2NC(=O)c3ccccc3N2)cc1 (configuration not stated) | inactive | inactive | –
31 | c1ccc(-n2ncc3c(N4CCCCC4)ncnc32)cc1 | inactive | inactive | –
32 | CCOC(=O)c1cn2nc(N3CCCC3)ccc2n1 | inactive | inactive | –
33 | CN(c1ccccc1)S(=O)(=O)c1cccc(NC(=O)c2cc(=O)c3ccccc3o2)c1 | inactive | inactive | –
34 | CCN(CC)S(=O)(=O)c1cc(C(=O)OCC(=O)Nc2ccc(-c3nc4ccc(C)cc4s3)cc2)ccc1F | inactive | inactive | –
35 | C=CCNC(=O)c1c(Cl)nc(C)c([N+](=O)[O-])c1C | inactive | inactive | –
36 | O=C(c1cc(-c2ccc(Cl)cc2Cl)on1)N1CCCC1 | inactive | inactive | –
37 | O=C(Nc1nc2c(s1)CCCC2)C1COc2ccccc2O1 (configuration not stated) | inactive | inactive | –
38 | CC(C)(C)n1ncc2c(=O)n(CC(=O)OCc3ccccc3)cnc21 | inactive | inactive | –
39 | Cc1csc(NC(=O)c2ccc(OCC3CCCO3)cc2)n1 (configuration not stated) | inactive | inactive | –
40 | Cn1cccc1C(=O)OCC(=O)Nc1ccc2c(c1)OCCO2 | inactive | inactive | –
41 | O=C(O)c1ccc(-c2noc(-c3ccccc3Cl)n2)cc1 | inactive | inactive | –
42 | Cc1cc(C(=O)CN2C(=O)c3ccccc3S2(=O)=O)c(C)n1C(C)C | inactive | inactive | –
43 | Cc1ccc(C(=O)n2nc(-n3cccc3)c3c(C)cc(C)nc32)cc1 | inactive | inactive | –
44 | Cc1cc(C(=O)CSc2nnc(N)s2)c(C)n1Cc1cccs1 | inactive | inactive | –

Row | Compound | outcome [1] | outcome [2] | outcome [3]
45 | Cc1ccccc1C(=O)Nc1nnc(-c2ccco2)s1 | inactive | inactive | –
46 | Cc1c(NC(=O)c2ccc(-c3ccccc3)cc2)cccc1C(=O)O | inactive | inactive | –
47 | CC(C)(C)c1ccc(C(=O)NCCOc2ccccc2F)cc1 | inactive | inactive | –
48 | O=C(Nc1cccc(O)c1)c1cc(-c2ccc3c(c2)OCO3)on1 | inactive | inactive | –
49 | CCCC(=O)N1CCCC(c2cc(C(=O)Nc3ccccc3)no2)C1 (configuration not stated) | inactive | inactive | –
50 | Clc1ccccc1/C=C/c1nc(-c2ccccn2)no1 | inactive | inactive | –
51 | CC(C)Oc1ccc(CNC(=O)CC(c2ccccc2)c2cc(Cl)ccc2O)cc1 (configuration not stated) | inactive | inactive | –
52 | COc1ccc(-c2nc(-c3cccs3)no2)cc1 | inactive | inactive | –
53 | CCOc1ccc(C(=O)Nc2cccc(C(=O)O)c2C)cc1Cl | inactive | inactive | –
54 | Cc1ccccc1S(=O)(=O)N1[C@H](C#N)[C@H](c2ccc(C#CC3CCCCC3)cc2)[C@H]1CO | inactive | inactive | –
55 | Cc1ccc(C(=O)Nc2ccc3c(c2)OCCO3)c(Cl)c1 | inactive | inactive | –
56 | c1ccc(-n2cnnc2SCc2cn3cccnc3n2)cc1 | inactive | inactive | –
57 | O=C(COc1ccc2ccccc2c1)Nc1nccs1 | inactive | inactive | –
58 | Cc1nc2c(OCCC3CCCCC3)cccn2c1N(C)C(=O)CCC1CCCC1 | inactive | inactive | –
59 | Cc1cccc(-n2ncc3c(N(C)C4CCCCC4)ncnc32)c1 | inactive | inactive | –
60 | Cc1ccc(C(=O)CN2C(=O)c3ccccc3S2(=O)=O)cc1 | inactive | inactive | –
61 | COc1cc(SC)ccc1C(=O)Nc1ncc(C)s1 | inactive | inactive | –
62 | CCCCCc1ccc(-c2ccc(C(=O)O)cc2)nc1 | inactive | inactive | –
63 | O=C(CN1C(=O)c2ccccc2S1(=O)=O)c1ccccc1F | inactive | inactive | –
64 | Clc1ccc(-n2ncc3c(N4CCCC4)ncnc32)cc1 | inactive | inactive | –
65 | COCCCNc1ccn2nc(-c3ccccc3)cc2n1 | inactive | inactive | –
66 | Cc1ccc2nc(-c3ccc(NC(=O)c4cccnc4)cc3)oc2c1 | inactive | inactive | –

Row | Compound | outcome [1] | outcome [2] | outcome [3]
67 | CN(C)c1ccc(-c2nc3cc(N)ccc3o2)cc1 | inactive | inactive | –
68 | Cc1cc(C(=O)COC(=O)c2ccccc2O)c(C)n1CC1CCCO1 (configuration not stated) | inactive | inactive | –
69 | Cc1ccc(-c2nnc(-c3ccccc3Br)o2)cc1 | inactive | inactive | –
70 | O=C(CCCc1ccccc1)Nc1cccc(C(=O)O)c1 | inactive | inactive | –
71 | COCCn1c(C)cc(C(=O)CSc2nnnn2C2CCCC2)c1C | inactive | inactive | –
72 | COCCn1c(C)c(C)c2c(NCCc3ccccc3)ncnc21 | inactive | inactive | –
73 | CCS(=O)(=O)N1Cc2ccccc2CC1C(=O)Nc1nc2ccccc2s1 (configuration not stated) | inactive | inactive | –
74 | COc1cc(NC(=O)c2cccc3c(-c4cnn(C)c4)coc23)cc(OC)c1OC | inactive | inactive | –
75 | CSc1nc2ccc(NC(=O)c3ccccn3)cc2s1 | inactive | inactive | –
76 | c1nc(CCO[C@H]2CCCCO2)cc2cc3c(cc12)OCO3 | inactive | inactive | –
77 | O=C(Nc1ccc(Cl)c(S(=O)(=O)N2CCOCC2)c1)c1ccc2c(c1)OCCO2 | inactive | inactive | –
78 | Cc1ccnc(NC(=O)c2cccc(S(=O)(=O)N3CCN(c4ccccc4)CC3)c2)c1 | inactive | inactive | –
79 | Cc1cc(C(=O)COC(=O)c2cccn2C)c(C)n1Cc1ccco1 | inactive | inactive | –
80 | CCOC(=O)C1=CCN(S(=O)(=O)c2ccccc2C)C1c1cccc(C)c1 (configuration not stated) | inactive | inactive | inactive
81 | C=CCn1c(SCC(=O)Nc2ncc(Cc3ccc(C)c(Cl)c3)s2)nnc1-c1ccncc1 | inactive | inactive | inactive
82 | C[C@H](CO)N1C[C@H](C)[C@H](CN(C)C(=O)Nc2ccccc2)OCCCC[C@H](C)Oc2ccc(NC(=O)NC3CCCCC3)cc2C1=O | inactive | inactive | inactive
83 | CC1(c2ccccc2Cl)NC(=O)N(CC(=O)N2CCc3ccccc32)C1=O (configuration not stated) | inactive | inactive | inactive
84 | C[C@@H]1CN([C@@H](C)CO)C(=O)c2cccc(NC(=O)Nc3ccc(C(F)(F)F)cc3)c2O[C@H]1CN(C)C(=O)Nc1cccc2ccccc12 | inactive | inactive | inactive
85 | C[C@@H]1CN([C@H](C)CO)C(=O)c2cc(C#CCN(C)C)cnc2O[C@@H]1CN(C)C(=O)CN1CCOCC1 | inactive | inactive | inactive
86 | CCc1nnc2cccc(Cl)n12 | inactive | inactive | inactive
87 | C[C@@H]1CN([C@@H](C)CO)C(=O)c2cc(NS(C)(=O)=O)ccc2O[C@@H](C)CCCCO[C@@H]1CN(C)Cc1ccc(C(F)(F)F)cc1 | inactive | inactive | inactive

— PubChem BioAssay
